Screens from PubChem BioAssay.
An excerpt weighted towards active compounds, which were near 2.4% of everything screened.
D2 antag = HTS Assay for Allosteric Antagonists of the Human D2 Dopamine Receptor: Primary Screen for Antagonists | AID 485344, 2010 | D(2) dopamine receptor (Homo sapiens), P14416 | inhibition, % at 10 µM | HEK293 TREx D2 cells, calcium flux, dopamine EC80 | hit rate 2% among 340,000; in the data active = inhibition above about 30%; inactive = below that, where a call was filed
Target sequence (P14416 whole entry, looked up): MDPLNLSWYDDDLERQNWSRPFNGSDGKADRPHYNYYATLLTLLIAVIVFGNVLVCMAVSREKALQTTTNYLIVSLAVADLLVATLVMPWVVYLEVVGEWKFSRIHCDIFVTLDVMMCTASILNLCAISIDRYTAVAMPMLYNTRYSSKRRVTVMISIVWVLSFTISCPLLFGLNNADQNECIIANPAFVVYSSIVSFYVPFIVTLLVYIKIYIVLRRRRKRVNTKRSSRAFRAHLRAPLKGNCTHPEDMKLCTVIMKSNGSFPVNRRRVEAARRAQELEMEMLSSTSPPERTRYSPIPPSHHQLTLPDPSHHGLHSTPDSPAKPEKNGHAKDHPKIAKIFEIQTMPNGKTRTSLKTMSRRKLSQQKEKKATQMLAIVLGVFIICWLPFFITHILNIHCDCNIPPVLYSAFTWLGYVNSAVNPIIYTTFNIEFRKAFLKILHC
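Compounds are added to dye-loaded, induced HEK293 T-REx cells coupled to calcium release via D2; after a 3 min kinetic read an EC80 dopamine stimulus is given and fluorescence is recorded for 3 more min.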
D2 ag-1 = HTS Assay for Allosteric Agonists of the Human D2 Dopamine Receptor: Primary Screen for Agonists | D(2) dopamine receptor (Homo sapiens), P14416 | HEK293 T-REx D2 cells, calcium flux agonist mode | activation, % at 2 µM | hit rate 0.53% among 340,000 | AID 485358, 2010;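 active = activation over 3 SD above normal in the single-dose calcium agonist read, cut at about 30% in these data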
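Tetracycline-induced HEK293 Trex cells with D2 receptor force-coupled to calcium signaling, plated overnight at 30 C and loaded with no-wash calcium dye. Calcium flux read kinetically for 180 s after compound addition; responses flag agonists.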
D2 ag-2 = Beta-Arrestin HTS for Positive Allosteric Modulators of the Human D2 Dopamine Receptor: Agonists; activation, % (no concentration beside the values); DiscoveRx PathHunter D2 beta-arrestin, luminescence, 90 min; 100% = 57 uM dopamine signal; AID 624465, 2012; hit rate 0.084% among 360,000; in the data active = activation above about 40%; inconclusive = between about 15% and that limit
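Agonist mode: compounds alone added to overnight-plated D2 PathHunter cells for 90 min at 37 C, with 57 uM final dopamine (EC100) defining full response. Beta-arrestin recruitment detected by chemiluminescent reagent, read after 1 h at ambient temperature.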
D2 PAM-1 = HTS Assay for Positive Allosteric Modulators of the Human D2 Dopamine Receptor: Primary Screen for Potentiators; potentiation, % at 10 µM; D(2) dopamine receptor (Homo sapiens), P14416; HEK293 T-REx D2, calcium flux, EC20 dopamine potentiation; hit rate 0.34% among 340,000;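 active = potentiation over 3 SD above the plate norm, cut at about 30% in these data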
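Primary screen. Calcium kinetics in induced HEK293 T-REx D2 cells: compound pre-addition 180 s, EC20 dopamine, 180 s more.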
D2 PAM-2 = Beta-Arrestin HTS for Positive Allosteric Modulators of the Human D2 Dopamine Receptor: Potentiators; hit rate 0.23% among 360,000; AID 624464, 2012; DiscoveRx D2 beta-arrestin cells, luminescence, 90 min; 100% = 57 uM dopamine signal; potentiation, % (test concentration not listed); in the data active = potentiation above about 50%; inconclusive = mostly about 30% to 49%
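PathHunter D2 cells, attached overnight at 37 deg C, received compound in DMSO plus dopamine at EC20 (50 nM final) for 90 min at 37 deg C. Beta-arrestin recruitment was read as luminescence after 1 h with detection reagent at ambient temperature.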
D3 ag = qHTS of D3 Dopamine Receptor Agonist: D3 Dopamine Receptor B-arrestin Agonist Confirmatory Assay | shares compounds with D2 ag-1 | DiscoveRx D3 beta-arrestin cells, luminescence, 90 min | Potency, µM (titrated, usually from 76.9 µM), usual class: activators | hit rate 4% among 2,300; also: nearly all actives have a fitted effect of over 70% in size
D2 ag-3 = qHTS of D3 Dopamine Receptor Agonist: D2 Dopamine Receptor B-arrestin Agonist Counterscreen | hit rate 5.9% among 2,300 | DiscoveRx PathHunter D2 beta-arrestin, luminescence, 90 min; response scale: percent relative to full dopamine signal | Potency, µM (doses to about 76.9 µM), usual class: activators | AID 720507, 2013 | shares compounds with D2 ag-1; also: nearly all actives have a fitted effect of over 70% in size
Hits are given with their value; - = inactive; ? = inconclusive; . = no result shown. Unless noted, calls follow the shape of the dose curve; as a rule, active = well fitted activation curve with a large enough effect; inconclusive = small, poorly fitted or top-dose-only effect; inactive = flat fitted curve, though single readings scatter.

SMILES	D2 antag	D2 ag-1	D2 ag-2	D2 PAM-1	D2 PAM-2	D3 ag	D2 ag-3
O=C(CCN1CCN(c2ccc(F)cc2)CC1)Nc1ccccc1F	65	35	-	-	-	-	-
Cc1cc(C)cc(NC(=O)C(CC(C)C)NC(=O)C2CCCCC2)c1 (centres undefined)	.	-	.	-	.	.	.
COc1cccc(C2=CC(=O)C[C@H](c3ccc(F)cc3)C2)c1	-	-	-	-	-	-	-
COc1cccc(CN2CCN(C(=O)CC(C)C)CC2)c1	-	55	-	-	-	-	-
Cc1ccc(S(=O)(=O)N2Cc3ccccc3CC2C(N)=O)cc1 (centres undefined)	.	.	-	.	-	.	.
CN(CCOc1cccc2ccccc12)Cc1ccccc1	.	.	?	-	-	-	-
CC[n+]1c(-c2ccccc2)csc1Nc1c(C)n(C)n(-c2ccccc2)c1=O	-	50	-	-	-	-	-
O=S(=O)(NCc1ccc(F)cc1)c1cc(Br)ccc1Br	-	-	-	-	-	-	-
CCCCN(C)c1c(C)nc2ccc(C(=O)N(CC)CCN(C)C)cn12	.	.	-	.	-	.	.
CCc1ccc(CN(Cc2ccco2)c2cnc(S(C)(=O)=O)nc2C(=O)Nc2c(C)cccc2C)cc1	.	-	.	-	.	.	.
COc1cccc(NS(=O)(=O)c2cc(-c3cnc(C4CC4)o3)ccc2C)c1	.	.	.	-	.	.	.
COc1ccc(CC(=O)N2CCc3cc(OC)c(OC)cc3C2COc2ccc(F)cc2)cc1 (centres undefined)	.	-	.	-	.	.	.
OCC1(CCOc2ccccc2)CCN(Cc2ccc3cccc(F)c3n2)CC1	-	-	-	-	-	.	.
COc1ccc(N2CCN(Cc3nc(N)nc(N4CCCc5ccccc54)n3)CC2)cc1	-	48.7	-	-	-	-	-
CC(=O)c1c(N2CCCC2)[nH]c(-c2ccccc2)nc1=S	-	-	-	-	-	.	.
CCOC(=O)c1ccc(NC(=O)CN2CCN(C(=O)c3ccco3)CC2)cc1	67	80	?	-	-	22µM	?
Cc1cccc(N(CC(=O)NC2CCCC2)C(=O)CS(=O)CC(=O)Nc2ccc3c(c2)OCO3)c1C (centres undefined)	-	-	-	-	-	.	.
Cn1nnnc1Sc1ncnc2scc(-c3ccccc3)c12	-	-	-	-	-	.	.
COc1ccccc1N1CCN(CC(O)COc2ccc3c(C)cc(=O)oc3c2)CC1 (centres undefined)	72	-	?	-	-	-	-
COc1ccc(C(=O)NCC(c2ccc3c(c2)OCO3)N2CCN(C)CC2)cc1OC (centres undefined)	.	-	.	-	.	.	.
COc1cc(C(=O)Nc2ccc3oc(-c4ccccc4)nc3c2)cc(OC)c1OC	.	-	.	-	.	.	.
O=C(Nc1nnc(SCc2ccc(F)cc2)s1)C1CC(=O)N(c2ccc3c(c2)OCCO3)C1 (centres undefined)	-	43	-	-	-	-	-
CNC(=O)c1ccc(NC(=O)CC2SC(N3CCCC3)=NC2=O)cc1 (centres undefined)	39	-	-	-	-	-	-
CCCCCCc1cc2cc(S(=O)(=O)c3ccc(F)cc3)c(=O)oc2cc1O	-	-	-	-	-	.	.
O=C(COc1ccc(Br)cc1)NNC(=O)c1ccc(-n2cncn2)c([N+](=O)[O-])c1	-	-	-	-	-	-	-
SMILES	D2 antag	D2 ag-1	D2 ag-2	D2 PAM-1	D2 PAM-2	D3 ag	D2 ag-3
CC(C)(C)c1ccc(S(=O)(=O)N2CCN(Cc3noc(CCC(=O)N4CCCCC4)n3)CC2)cc1	.	-	.	-	.	.	.
CC(C)Cc1nn2c(=O)cc(COC(=O)c3ccccc3NC(=O)c3ccccc3)nc2s1	.	.	.	-	.	.	.
O=C(Nc1cccc(S(=O)(=O)N2CCCCC2)c1)C1CCCN1S(=O)(=O)c1ccccc1F (centres undefined)	-	-	-	-	-	-	-
Cc1ccc(CNC(=O)CN2C(=O)COc3ccccc32)cc1	.	.	.	-	.	.	.
CCOC(=O)CN(Cc1ccccc1)C(C(=O)NC1CCCCC1)c1ccc(C)cc1 (centres undefined)	.	-	.	-	.	.	.
O=C(CCCC(=O)N(c1ccc(F)cc1)C(C(=O)NC1CCCC1)c1ccc(O)cc1)Nc1ccccn1 (centres undefined)	-	-	-	-	-	.	.
N#CC(C(=O)NC1CCCCC1)c1nc2ccccc2nc1N1CCOCC1 (centres undefined)	-	-	.	-	.	.	.
O=C(OCc1cc(=O)n2nc(C3CCCCC3)sc2n1)c1ccc(F)cc1	.	-	.	-	.	.	.
O=C(COC(=O)CCc1c[nH]c2ccccc12)NCc1ccc2c(c1)OCO2	-	74	-	-	-	-	-
O=C(CN1CCc2ccccc2C1)Nc1cccc(S(=O)(=O)N2CCCC2)c1	49	53	-	-	-	?	?
COc1ccc(-c2c(-c3cc(OC)cc(OC)c3)n(C)c3ccc(-c4cccc5[nH]ccc45)cc23)cc1	-	-	-	-	-	-	-
Cc1cc(C)nc(/N=C(\N)Nc2ccc(S(=O)(=O)O)cc2)n1	-	-	-	-	-	.	.
C/C=C/c1cc(CN2CCN(c3ccccc3)CC2)c(O)c(OC)c1	.	.	-	-	-	-	-
CCCn1c(C2CCCN2c2nc(-c3cccc(Br)c3)cs2)nc2cc(Cl)c(Cl)cc21 (centres undefined)	-	40	-	-	-	-	-
Cn1c(CCN2CCN(c3ccccn3)CC2)nc2cc(NC(=O)COc3ccccc3)ccc21	47	-	-	-	-	?	?
CC(=O)Nc1cc(NC(C)=O)c2nc(N)sc2c1	-	-	-	-	-	-	-
CCc1ccc(OC(C)C(=O)Nc2c(C(=O)c3ccccc3)oc3ccccc23)cc1 (centres undefined)	.	-	.	-	.	.	.
